Test in all cases: NCI-60 one-dose screen, 48 h (100 = growth as untreated, 0 = no growth, -100 = all killed)
Common to all, as to settings: 10 µM

Experiment [1] deals with NCI-H23 lung.
Experiment [2] concerns NCI-H226 lung.
The test system of experiment [3] is NCI-H322M lung.
In experiment [4] the test system is HOP-62 NSCLC.
Experiment [5] deals with NCI-H460 lung.
In experiment [6] the test system is NCI-H522 lung.
For experiment [7], the system named is A549/ATCC NSCLC.
For experiment [8], the system named is 786-0 renal.
The subject of experiment [9] is COLO 205 colon.
Experiment [10] deals with DU-145 prostate.
The test system of experiment [11] is MALME-3M melanoma.
Experiment [12] concerns MDA-MB-231 breast.
Experiment [13] concerns RXF 393 renal.
In experiment [14] the test system is SF-268 CNS.
Experiment [15] concerns SF-295 CNS.
The test system of experiment [16] is SF-539 CNS.
The subject of experiment [17] is UACC-257 melanoma.
For experiment [18], the system named is K-562 leukemia.
Experiment [19] relates to M14 melanoma.

The results in this text go back to PubChem BioAssay (NCI).

The panel holds about 83,000 compounds, 20% with a hit somewhere; the sample as a whole holds those more often.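 Single-concentration screen, 48 h exposure, 96-well plates. Endpoint: percent growth. Below 10 = active.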 A number with no mark means an inactive call. Activity calls are given as the source filed them.

Take `CCOC(=O)C1=C(N)N(c2ccc(Cl)cc2)C2=C(C(=O)CC(C)(C)C2)C1c1ccc(N2CCOCC2)cc1` (configuration not stated): the growth is 105% in experiment [1]; 93.6% in experiment [2]; 95.4% in experiment [3]; 118% in experiment [4]; 94% in [5]; 89.3% in [6]. For the same molecule, the growth is 90% in experiment [7]; 89.4% in experiment [8]; 99.8% in experiment [9]; 99% in experiment [10]; 93.9% in experiment [11]; 87.3% in experiment [12]. Also, the growth in [13] was 98.6%; in [14] it was 89.7%; in experiment [15] it was 89.3%; in experiment [16], 100%; in experiment [17] it was 106%.

Consider `CC1(c2ccccc2)NC(=O)N(CC(=O)Nc2ccc(C(=O)/C=C/c3ccc(Cl)cc3)cc2)C1=O` (configuration not stated), for which the growth is 18.6% in [1]; -0.196% (active) in experiment [2]; 51.1% in experiment [3]; 35.6% in [4]; 21.5% in experiment [5]; 41.4% in experiment [6]. Also, the growth was 6.84% (active) in [7]; -21.5% (active) in [8]; 28% in experiment [10]; 2.06% (active) in experiment [18]; 34.8% in experiment [11]; 13.6% in experiment [12]. Also, the growth in experiment [14] was 19.7%; in experiment [15], 8.45% (active); in experiment [16], -89.3% (active); in experiment [17], 20.6%; in [19] it was -26.9% (active).

Turning to `O=C(CS(=O)(=O)c1oc(-c2ccc(Cl)cc2)nc1S(=O)(=O)c1ccc(Cl)cc1)N1CCOCC1`, the growth in experiment [1] was 48.9%; in [2] it was 78.2%; in experiment [3], 93.5%; in experiment [4] it was 84.3%; in experiment [5] it was 107%; in [6] it was -14.8% (active). Also, the growth in [7] was 83.7%; in experiment [8] it was 40.3%; in experiment [9], 10.5%; in experiment [10], 32.3%; in experiment [11], -71.3% (active); in [12], -1.43% (active). The growth is -76.1% (active) in experiment [13]; 84.6% in experiment [14]; 85% in experiment [15]; 21.5% in experiment [16]; 73.9% in [17]; 24.4% in experiment [19].

Consider `COc1cc(-c2nc3cc(Cl)c(Cl)cc3[nH]2)ccc1OCc1nnc(-c2ccc(Br)cc2)o1`, for which the growth in experiment [1] was 24%; in [2], -46.8% (active); in experiment [3], 38.8%; in [4] it was -28.1% (active); in [5] it was 22.9%; in [6], 8.01% (active). Moreover, the growth was 19.5% in [7]; -31% (active) in experiment [8]; 51.4% in experiment [9]; 47.2% in experiment [10]; 6.47% (active) in experiment [18]; -78.2% (active) in experiment [11]. For the same molecule, the growth was -38.9% (active) in experiment [12]; -77.7% (active) in experiment [13]; 38.6% in experiment [14]; -46.1% (active) in experiment [15]; -92.4% (active) in experiment [16]; 4.56% (active) in experiment [17]. In addition, in [19], the growth was -9.79% (active).

Regarding `CC(=O)Nc1ccc(-n2cnc3cc(-c4ccc(NS(C)(=O)=O)cc4)ccc32)cc1`, the growth was 61% in experiment [1]; -68.4% (active) in experiment [2]; 59.1% in [3]; 75.4% in experiment [4]; 33.4% in experiment [5]; 46.9% in experiment [6]. The growth in [7] is 57%; in experiment [8], 52.3%; in [9], 63.9%; in experiment [10] it was 58.2%; in experiment [18] it was 24%; in [11] it was 75.6%. The growth in experiment [12] is 49.4%; in experiment [13], 92.5%; in experiment [14], 47.3%; in [15], 51%; in experiment [16] it was 65.3%; in experiment [17], 64.4%. In addition, the growth in experiment [19] is 61.9%.

Regarding `O=C1N/C(=N\c2nccs2)S/C1=C\c1cccs1`, the growth in [1] was 38.1%; in experiment [2], 19.9%; in [3], 45.2%; in [4] it was 33.6%; in experiment [5], 14.7%; in experiment [7] it was 26.8%. Further, the growth in experiment [8] was 43.2%; in experiment [9], 29%; in [10], 53.2%; in experiment [18], 20.1%; in experiment [11], 28.9%; in [12], 47.6%. For the same molecule, the growth in experiment [14] is 44.7%; in experiment [15], 13.4%; in [16] it was 21.8%; in experiment [17] it was 49.6%; in [19], 9.09% (active).

Regarding `O=C(Cc1ccc2c(c1)CN(C1CCC(=O)NC1=O)C2=O)NCc1cccc2ccccc12` (configuration not stated), the growth in experiment [1] is 12.7%; in experiment [2], 1.96% (active); in experiment [3], -4.15% (active); in experiment [4], -23.1% (active); in experiment [5], 45.7%; in experiment [6], -21.4% (active). The growth in [7] was 7.72% (active); in experiment [8], -23.6% (active); in experiment [9], -35.7% (active); in experiment [10] it was -7% (active); in [18], 8.3% (active); in [11], -72.2% (active). The growth is -47.5% (active) in experiment [12]; -8.53% (active) in [14]; -8.76% (active) in experiment [15]; -23.3% (active) in [16]; 32.5% in [17].

Regarding `CCN1CCN(c2ccc(NC(=O)Nc3ccc(-c4cc(C(=O)NC(C)C)c5ncccc5n4)cc3)cc2C(F)(F)F)CC1`, the growth in [1] is -86.3% (active); in experiment [2], -81.2% (active); in [3] it was -66% (active); in experiment [4], -87.8% (active); in experiment [5], -40.5% (active); in experiment [6], -86.3% (active). Besides, the growth in experiment [7] is -87.6% (active); in [8] it was -93.6% (active); in [9], -78.2% (active); in experiment [10], -54.9% (active); in [11], -97.5% (active); in [12], -91.9% (active). Besides, the growth in [13] was -96% (active); in [14] it was -16.3% (active); in experiment [15], -92.4% (active); in experiment [16], -98.9% (active); in [17], -95.6% (active); in [19] it was -88.4% (active).
